In PubChem BioAssay:
Activity calls are given as the source filed them.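 Rule for the calls, unless noted: active = fluorescence slope higher than the sample average by over 3 SD (cut at about -0.22 in these data, passing the limit was not always enough); inactive = the rest.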

Key:
[1] = inhibitors of TNFa-induced NFkB p65 translocation, primary screen, imaging, HUVEC, MLSMR starter and 10KST1 sets (AID 438;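 active = inhibition above 20% together with a positive visual image hit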;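 note: compound added about 3h40 before a 20 min TNFalpha stimulation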;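 for inhibition: signal is the nuclear over cytoplasmic p65 intensity ratio per well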); settings: HUVEC TNFa-induced p65 nuclear translocation; cell count: measured here: nuclei count (cytotoxicity indicator), at 2.08 µM; inhibition: at 2 µM, stronger effect = higher value, 0% TNFa-plus-vehicle, 100% no-TNFa wells
[2] = reduction of polyQ htt aggregates in cells – imaging, exon1htt(103Q)mCFP cells, high-content imaging, primary screen (AID 483;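 active = visual image review flags a hit and inhibition of aggregation exceeds 20%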;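 note: compound exposure lasted 3 days before fixation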;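 for nuclei count: percent of the per-plate median nuclei count of sample wells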); settings: exon1htt(103Q)mCFP cell line, aggregate imaging, at 2 µM; inhibition of aggregation: stronger effect = higher value; nuclei count: measured here: cell count, toxicity
[3] = endothelial E-selectin expression blockers – imaging, HUVEC, immunofluorescence, MLSMR starter and 10KST1 sets, primary screen (AID 487;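 active = visually confirmed hit in the image check and inhibition above 20%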;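 for inhibition: signal is fraction of cell area covered by stained E-selectin grains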;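 for nuclei count: 100% = median nuclei count of all wells on the same plate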); settings: HUVEC TNFalpha-induced E-selectin immunofluorescence imaging, at 2 µM; inhibition: stronger effect = higher value; nuclei count: measured here: cell number, toxicity
[4] = biological target: Voltage-gated potassium channel subunit beta-2 (Rattus norvegicus) (UniProt P62483); assay: inhibitors of rat Kvbeta2 reductase activity – biochemical, NADPH fluorescence, primary screen (AID 622); settings: recombinant KvBeta, 4-cyanobenzaldehyde reduction, at 10 µM, stronger effect = higher value;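 note: slope of raw intensity against log time taken from 70 to 1610 s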
[5] = biological target: Voltage-gated potassium channel subunit beta-2 (Rattus norvegicus) (UniProt P62483); assay: enhancers of rat Kvbeta2 NADPH turnover – biochemical, NADPH fluorescence, primary screen (AID 623;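 active = NADPH fluorescence slope more negative than the mean of all samples by about 3 SD, 99.7% confidence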;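 note: fluorescence intensity change per second fitted from 20 to 320 s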); settings: Recombinant KvBeta, NADPH fluorescence decrease slope, 10 min; at 10 µM; stronger effect = lower value
[6] = biological target: Alpha-2C adrenergic receptor (Homo sapiens) (UniProt P18825); assay: compounds altering alpha2C-coupled GIRK flux – cell-based, HEK293 alpha2C/GIRK1/2, thallium flux, primary screen (AID 624;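 active = fluorescence slope after compound addition differing from the mean of all screened samples at 99.7% confidence, in either direction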;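 note: slope of fluorescence ratio to pre-addition baseline per second over 15 to 24 s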); settings: thallium flux BTC fluorescence, at 10 µM, actives lie on both sides
[7] = blockers of RIG-like receptor reporter activation – cell-based, Sendai virus stimulus, luciferase, 10K MLSCN set, TLR/RLR signaling modifier project, primary screen (AID 602276;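 active = inhibition at or above 50% at 10 µM; inactive = inhibition below 50%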;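 note: firefly luciferase from ISG56 promoter only with Renilla not read in this screen; 0% = Sendai virus plus DMSO and 100% = medium plus DMSO without virus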); settings: HEK293 RL24 IRF3 luciferase reporter, at 10 µM, stronger effect = higher value
[8] = TLR3 IRF3 reporter activation blockers – cell-based, poly I:C stimulus, luciferase, 10K MLSCN set, primary screen (AID 602277;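 active = inhibition of the reporter signal at or above 50%; inactive = inhibition below 50%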); settings: HEK293-TLR3 RL24 IRF3 luciferase reporter, at 10 µM, stronger effect = higher value

Chain of Alpha-2C adrenergic receptor (Homo sapiens) (P18825 whole entry, looked up): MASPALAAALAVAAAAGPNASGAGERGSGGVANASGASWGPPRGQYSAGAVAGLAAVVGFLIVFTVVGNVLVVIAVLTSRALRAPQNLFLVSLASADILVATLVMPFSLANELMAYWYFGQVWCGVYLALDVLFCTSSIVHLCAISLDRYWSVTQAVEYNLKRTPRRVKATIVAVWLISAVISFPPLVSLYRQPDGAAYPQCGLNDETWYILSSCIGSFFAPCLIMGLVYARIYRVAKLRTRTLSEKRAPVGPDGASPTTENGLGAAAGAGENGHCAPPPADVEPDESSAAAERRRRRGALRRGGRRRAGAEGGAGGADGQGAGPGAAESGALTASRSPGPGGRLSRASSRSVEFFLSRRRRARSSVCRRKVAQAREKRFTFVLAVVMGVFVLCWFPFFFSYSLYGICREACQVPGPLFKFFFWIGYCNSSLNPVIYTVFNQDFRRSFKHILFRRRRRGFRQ
Chain of Voltage-gated potassium channel subunit beta-2 (Rattus norvegicus) (P62483 whole entry, looked up): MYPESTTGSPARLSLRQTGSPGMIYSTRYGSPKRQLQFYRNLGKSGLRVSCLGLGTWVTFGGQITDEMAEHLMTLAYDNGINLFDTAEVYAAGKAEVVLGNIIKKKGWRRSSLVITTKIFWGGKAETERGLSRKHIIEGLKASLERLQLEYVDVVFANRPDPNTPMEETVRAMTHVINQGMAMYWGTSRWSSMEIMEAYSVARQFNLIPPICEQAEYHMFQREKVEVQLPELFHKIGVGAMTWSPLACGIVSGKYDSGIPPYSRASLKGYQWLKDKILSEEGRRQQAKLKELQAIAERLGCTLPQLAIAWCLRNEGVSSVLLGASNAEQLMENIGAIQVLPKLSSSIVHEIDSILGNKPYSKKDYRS

SMILES	cell count [1]	inhibition [1]	inhibition of aggregation [2]	nuclei count [2] [%]	inhibition [3]	nuclei count [3] [%]	fluorescence slope [4]	NADPH fluorescence slope [5]	slope [6]	inhibition [7]	inhibition [8]
CC1=C(C(=O)Nc2ccc(F)cc2)C(c2cccc(C)c2)n2nc(CCCO)nc2N1 (stereo not drawn)	784	-3.5% (inactive)	6.5% (inactive)	88.4	-32.3% (inactive)	133	-0.405 (inactive)	-1.6e-05 (inactive)	0.00457 (inactive)	13.9% (inactive)	41.1% (inactive)
Cc1cc2cc(CN(CCCN3CCOCC3)C(=O)NC3CCCCC3)c(=O)[nH]c2cc1C	540	-2.5% (inactive)	-7.3% (inactive)	93.3	0.4% (inactive)	105	-0.484 (inactive)	6.2e-07 (inactive)	0.00496 (inactive)	10.2% (inactive)	34.8% (inactive)
CC(NC(=O)Nc1ccccc1)C(c1cccs1)N1CCOCC1 (stereo not drawn)	606	-0.5% (inactive)	-6.2% (inactive)	97.6	-2.9% (inactive)	111	-0.6 (inactive)	-9.3e-06 (inactive)	0.00654 (inactive)	1.55% (inactive)	31% (inactive)
CCc1ccc2[nH]c(=O)c(C(c3nnnn3CC3CCCO3)N3CCCc4ccccc43)cc2c1 (stereo not drawn)	339	-8.5% (inactive)	12.7% (inactive)	87.5	22.4% (inactive)	97.3	-0.422 (inactive)	-4.4e-05 (inactive)	0.00442 (inactive)	22.7% (inactive)	32.6% (inactive)
Cc1cccc2cc(CN(CCCO)C(=O)Nc3ccc(Cl)cc3)c(=O)[nH]c12	402	5.6% (inactive)	-13% (inactive)	117	-307% (inactive)	156	-0.646 (inactive)	1e-05 (inactive)	0.00902 (inactive)	12.2% (inactive)	-2.7% (inactive)
Cc1ccc(NC(=O)CCC(=O)O)cc1F	381	9.4% (inactive)	-13.4% (inactive)	97.1	-10.9% (inactive)	115	-0.508 (inactive)	-7.1e-05 (inactive)	0.00611 (inactive)	16.4% (inactive)	24.4% (inactive)
CCOC(=O)N1CCN(c2c(NCCCOC(C)C)c(=O)c2=O)CC1	642	-1.6% (inactive)	-10.2% (inactive)	109	27.9% (inactive)	122	-0.513 (inactive)	-2.4e-05 (inactive)	0.00694 (inactive)	7.84% (inactive)	16% (inactive)
COCCNC(=O)c1cc(-c2cccs2)on1	793	-4% (inactive)	-19.1% (inactive)	116	-46.8% (inactive)	126	-0.587 (inactive)	6.5e-06 (inactive)	0.00598 (inactive)	-27.2% (inactive)	-253% (inactive)
CCCC(=O)Nc1nnc(CC(=O)OCC)s1	799	-7.3% (inactive)	11% (inactive)	95.6	-35.4% (inactive)	113	-0.614 (inactive)	1.3e-05 (inactive)	0.00516 (inactive)	-5.88% (inactive)	15.8% (inactive)
CCN=C1SC(CC(=O)Nc2ccccc2)C(=O)N1CC (stereo not drawn)	265	3.4% (inactive)	26.6% (inactive)	92	-95.4% (inactive)	109	-0.341 (inactive)	-1.1e-05 (inactive)	0.00797 (inactive)	8.21% (inactive)	30% (inactive)
Clc1ccc(-n2nnnc2Sc2ncnc3sccc23)cc1	530	-9% (inactive)	-12.2% (inactive)	107	-12.2% (inactive)	122	-0.528 (inactive)	-4.1e-05 (inactive)	0.00502 (inactive)	5.22% (inactive)	66.8% (active)
CCCOc1cccc(C(=O)Nc2cc(NC(=O)c3ccco3)ccc2OC)c1	436	3.8% (inactive)	2.3% (inactive)	101	8.3% (inactive)	105	-0.278 (inactive)	-2.4e-05 (inactive)	0.00685 (inactive)	2.93% (inactive)	-15% (inactive)
CCCCOn1c(C)c(C(=O)OCC)c2c3nonc3ccc21	596	-27.1% (inactive)	-30.2% (inactive)	116	-12.4% (inactive)	101	-0.458 (inactive)	6.8e-06 (inactive)	0.00452 (inactive)	-10.2% (inactive)	-12.6% (inactive)
C=CCOc1nc(N(C)C)nc(N(C)C)n1	569	3.6% (inactive)	-3.6% (inactive)	103	-138% (inactive)	96	-0.595 (inactive)	-3.9e-05 (inactive)	0.00356 (inactive)	10.6% (inactive)	10.6% (inactive)
CCN1C(=O)c2ccccc2S(=O)c2ccc(C(=O)NC3CC3)cc21 (stereo not drawn)	533	0.6% (inactive)	20.1% (inactive)	74.1	6.3% (inactive)	104	-0.505 (inactive)	-2.6e-05 (inactive)	0.0077 (inactive)	17.3% (inactive)	24% (inactive)
CCCC(=O)NCCc1cc2c(C)ccc(C)c2[nH]c1=O	592	-4.8% (inactive)	-1.1% (inactive)	114	-9% (inactive)	117	-0.557 (inactive)	-2.9e-05 (inactive)	0.00601 (inactive)	9% (inactive)	10.9% (inactive)
CCCCC(=O)NCCc1cc2c(C)ccc(C)c2[nH]c1=O	699	-1% (inactive)	-22.4% (inactive)	105	-13.4% (inactive)	102	-0.552 (inactive)	-3.7e-05 (inactive)	0.00563 (inactive)	10.6% (inactive)	22.7% (inactive)
CC(C)COC(=O)NCC12C=CC(O1)C1C(=O)N(c3ccc(Cl)cc3)C(=O)C12 (stereo not drawn)	280	-0.5% (inactive)	-14.3% (inactive)	104	5.7% (inactive)	119	-0.447 (inactive)	-0.000376 (inactive)	0.005 (inactive)	-5.72% (inactive)	0.93% (inactive)
COc1ccc(OC)c(NC(=O)C2C3CC4OC(=O)C2C4C3)c1 (stereo not drawn)	318	-5.7% (inactive)	6.4% (inactive)	117	-119% (inactive)	114	-0.322 (inactive)	-5.4e-05 (inactive)	0.0056 (inactive)	13.4% (inactive)	18.6% (inactive)
Cc1cc(C)n2cc(CSc3nnnn3-c3ccc(Cl)cc3)nc2n1	446	2.4% (inactive)	-22.5% (inactive)	99.6	15.8% (inactive)	91.8	-0.517 (inactive)	-3.7e-05 (inactive)	0.00492 (inactive)	19.2% (inactive)	16.6% (inactive)
O=S1(=O)N=C(Nc2nc3c(s2)CCCC3)c2ccccc21	319	-4.2% (inactive)	5% (inactive)	102	-33.1% (inactive)	111	-0.468 (inactive)	5.2e-05 (inactive)	0.00562 (inactive)	-62.5% (inactive)	-97.7% (inactive)
Cc1cccc2cc(CN(CCN3CCCC3)C(=O)NC3CCCCC3)c(=O)[nH]c12	641	-7.5% (inactive)	-0.1% (inactive)	84.8	-7.3% (inactive)	97	-0.428 (inactive)	1e-05 (inactive)	0.00641 (inactive)	12.6% (inactive)	38.4% (inactive)
COCCCNC(=O)c1ccccc1NS(=O)(=O)c1ccc(C)cc1	369	-0.9% (inactive)	-9% (inactive)	122	-66.6% (inactive)	72.3	-0.423 (inactive)	-1.5e-05 (inactive)	0.00558 (inactive)	11.8% (inactive)	16.1% (inactive)
CCOC(=O)CNC(=O)CSc1nc(N(C)C)nc(N2CCOCC2)n1	580	5.1% (inactive)	-7.9% (inactive)	110	-71.8% (inactive)	111	-0.517 (inactive)	-4e-05 (inactive)	0.00497 (inactive)	18.7% (inactive)	26.3% (inactive)
CCCN1CCC(NC(=O)Nc2ccc(OC)c(OC)c2)CC1	308	-0.5% (inactive)	12.6% (inactive)	87.5	-43.3% (inactive)	107	-0.383 (inactive)	1.9e-05 (inactive)	0.00372 (inactive)	9.89% (inactive)	33.2% (inactive)
Cc1ccc(C)c(C(=O)CC2(O)C(=O)N(C)c3ccccc32)c1 (stereo not drawn)	497	0.7% (inactive)	-18% (inactive)	106	-7% (inactive)	122	-0.45 (inactive)	-5.8e-05 (inactive)	0.00346 (inactive)	2.91% (inactive)	33.7% (inactive)
COc1ccc(-c2nnn(CC(=O)c3ccc4c(c3)OCCO4)n2)cc1OC	507	-17.7% (inactive)	-8.1% (inactive)	122	17.9% (inactive)	126	-0.48 (inactive)	-4.4e-05 (inactive)	0.00479 (inactive)	19.3% (inactive)	19.3% (inactive)
CCOC(=O)Nc1ccc2c(c1)N(C(=O)OCCN(C)C)c1ccccc1CC2	425	-7.7% (inactive)	25.6% (inactive)	57.1	-16.3% (inactive)	75.4	-0.563 (inactive)	-2.3e-05 (inactive)	0.00722 (inactive)	6.83% (inactive)	30.5% (inactive)
